Data on 35 compounds can be found in PubChem BioAssay.

This assay concerns Lefty1. The assay can be described thus: Lefty1 protein binding to printed compounds – biochemical, small-molecule microarray, 635/667 nm fluorescence, primary screen (AID 1139). To be noted: fluorescence 635/667, higher = more signal.
In the case of `COCCCNC(=O)[C@@]1(Cc2ccccc2N=[N+]=[N-])N=C(c2ccc(OCCCO)cc2)O[C@H]1c1ccccc1N=[N+]=[N-]`, the composite z-score is -0.0542.

With `Cc1ccc(S[C@]2(C(=O)NC(C)C)CC(=O)N(Cc3ccccc3Cl)[C@@H]2c2ccc(CO)cc2I)cc1`, the composite z-score is -0.658. In the case of `CC(C)c1ccc(NN2C(C(O)c3cc(C(F)(F)F)cc(C(F)(F)F)c3)C=CC3C(=O)N(c4ccccc4)C(=O)C32)cc1` (stereo not given) it was -0.842. In the case of `CCOC(=O)[C@H]1C/C=C/C[C@H](C(=O)OCC)C(=O)O[C@H]2[C@@H](OC)O[C@H](CO)[C@@H](OC(=O)Nc3cccc(F)c3)[C@@H]2OC1=O`, the composite z-score was found to be 1.11.

On to `C=CCC(OC(C)=O)[C@@H]1[C@@H](N(Cc2ccc(-c3cccc(C(F)(F)F)c3)o2)C(=O)c2ccc(-c3ccccc3)cc2)c2cc(OCCCO)ccc2N1C(=O)c1ccc(-c2ccccc2)cc1` (stereo not given in full), for which the composite z-score turned out to be 0.164. In the case of `O=C1O[C@H](c2ccccc2)[C@H](c2ccccc2)N2[C@H]1[C@@H](C(=O)NC[C@H](O)c1ccccc1)[C@]1(C(=O)Nc3ccccc31)[C@H]2c1ccc(OCCO)cc1` it was 0.0702; in that of `C=CCOC(=O)[C@H]1[C@@H]2C(=O)O[C@@H](c3ccccc3)[C@@H](c3ccccc3)N2[C@@H](c2ccc(OCCOC(=O)[C@H]3C[C@H]4C(=O)N5CCC[C@H]5C(=O)N4[C@H]3c3ccc(O)cc3)cc2)[C@]12C(=O)Nc1ccc(I)cc12`, 1.54; in that of `O=C1NC(=O)C2C1C=CC(C(O)Cc1ccccc1)N2Nc1ccc(Cl)cc1Cl` (stereo not given), -0.695. `CN(C)C(=O)[C@]1(Cc2ccccc2N=[N+]=[N-])N=C(c2ccc(OCCCO)cc2)O[C@@H]1c1ccccc1` returned a composite z-score of 0.0484.

Compound `COCCOC(=O)N1C(=O)[C@@]2(c3cc(C#CC4=CCCCC4)ccc31)[C@H](C(=O)Nc1nc3ccccc3s1)[C@H]1C(=O)O[C@H](c3ccccc3)[C@H](c3ccccc3)N1[C@@H]2c1ccc(OCCO)cc1` had a composite z-score of 0.726. Then `C=CC[C@@]1(C(N)=O)N=C(c2ccc(OCCCO)cc2)O[C@@H]1c1ccccc1CN=[N+]=[N-]`, with -0.344; and `C#CCN(CC1=CCCCC1)[C@H](c1ccccc1Br)[C@@H](O)Cc1ccccc1`, with -0.955.

In turn, `COc1ccc(C(=O)Nc2ccc(CN3C(=O)[C@@]4(O[C@@H](CCO)[C@H]([Si](C)(C)c5ccc(OC)cc5)[C@H]4C)c4ccccc43)cc2)cc1` gave a composite z-score of 1.45. Then `COC(=O)[C@@]1(Cc2ccc(F)cc2)[C@H]2c3cc(C(=O)N(C)C)n(CC4CC4)c3C[C@H]2CN1C(=O)c1ccccc1`, with -0.12.

On to `O=C(NCc1ccc(F)cc1)[C@H]1C[C@H]2C(=O)N[C@@H](Cc3ccccc3)C(=O)N2[C@H]1c1ccc(O)cc1`, for which the composite z-score is -0.169. As for `COc1ccc(C(=O)Nc2ccc(CN3C(=O)[C@@]4(O[C@@H](CC(=O)N5CCC[C@H]5CO)[C@H]([Si](C)(C)c5ccc(OC)cc5)[C@H]4C)c4ccccc43)cc2)cc1`, the composite z-score is 1.21.

On to `CN(C)CCCNC(=O)[C@@]1(c2ccc([N+](=O)[O-])cc2)CC(=O)N(C2CCCCC2)[C@@H]1c1ccc(CO)cc1`, for which the composite z-score stood at 0.401. Then `C=CCN1C(=O)[C@@]2(O[C@@H](CCO)[C@H]([Si](C)(C)c3ccc(OC)cc3)[C@H]2C)c2cc(NC(=O)c3ccc(OC)cc3)ccc21`, with 0.763; and `C=C(CCCC)/C(=C/C[C@@H](OC(C)=O)c1ccccc1OCCO)c1cnc2ccccc2c1`, with 0.736; and `COC(=O)[C@@]1(Cc2ccc(OC)cc2)[C@H]2c3cc(C(=O)N(C)C)n(Cc4cccc5ccccc45)c3C[C@H]2CN1C(=O)c1ccccc1`, with 0.566.

`CC(=O)NCCCC[C@@H]1NC(=O)[C@@H]2C[C@H](C(=O)NCCCCCCNC(=O)CS)[C@H](c3cccc(OCCO)c3)N2C1=O` returned a composite z-score of 0.574. `COCCOC(=O)N1C(=O)[C@@]2(c3cc(C#CCNC(N)=O)ccc31)[C@H](C(=O)NC[C@H](O)c1ccccc1)[C@H]1C(=O)O[C@H](c3ccccc3)[C@H](c3ccccc3)N1[C@@H]2c1ccccc1OCCO` had a composite z-score of 0.946. In the case of `COC(=O)[C@@]1(Cc2ccc(OC)cc2)[C@H]2c3cc(C(=O)N4CCCC4)n(Cc4ccccc4)c3C[C@H]2CN1C(=O)c1ccccc1` it was -0.292. `C=C(CCCC)C(=O)CC[C@@H](OC(=O)c1cccnc1)c1ccc(CO)o1` had a composite z-score of 1.36. In the case of `COc1ccc(C(=O)O[C@H]2CC[C@]3(C)C4=C(CCC3C2(C)C)[C@]2(C)CC[C@H]([C@H](C)CCCC(C)C)[C@@]2(C)CC4)cc1` (stereo not given in full) it was 0.493; in that of `[N-]=[N+]=NCc1ccccc1[C@@H]1OC(c2ccc(OCCCO)cc2)=N[C@]1(Cc1ccccc1N=[N+]=[N-])C(=O)N1CCOCC1`, -0.207; in that of `COc1ccc([Si](C)(C)[C@@H]2[C@@H](CC(=O)N3Cc4ccccc4C[C@H]3CO)O[C@]3(C(=O)N(C)c4c(Br)cc(C)cc43)[C@H]2C)cc1`, 1.56. Turning to `C=CC[C@@]1(C(=O)NCc2ccccc2)N=C(c2ccc(OCCCO)cc2)O[C@@H]1c1ccccc1N=[N+]=[N-]`, the composite z-score was found to be 0.11. In turn, `CC(CO)N1C(=O)[C@@H]2C3C(=O)OCCC/C=C\[C@H]3OC23C=CCN(c2ccc4ccccc4c2)C(=O)[C@@H]13` (stereo not given in full) returned a composite z-score of -0.632.

The compound `C=CCOC(=O)[C@@H]1[C@H]2C(=O)O[C@H](c3ccccc3)[C@H](c3ccccc3)N2[C@H](c2ccc(OCCOC(=O)[C@@H]3C[C@@H]4C(=O)N[C@@H](CCCC[N+](C)(C)C)C(=O)N4[C@@H]3c3cccc(OCCO)c3)cc2)[C@@]12C(=O)Nc1ccc(I)cc12` registered a composite z-score of 1.64. Then `CCOC(=O)C[C@H]1[C@H](OC(=O)Cc2ccc3c(c2)OCO3)[C@@H](NC(=O)c2ccc3ccccc3c2)c2cc(OCCCO)ccc2N1C(=O)c1ccccc1`, with 0.593; and `[N-]=[N+]=Nc1ccccc1C[C@]1(C(N)=O)N=C(c2ccc(OCCCO)cc2)O[C@H]1c1ccccc1`, with -0.364. `COC(=O)C=C(CC(O)c1cccc(Cl)c1)OC` (stereo not given) displayed a composite z-score of -0.492. Then `Cc1ccc(C(C)CC(O)C2C=CC3C(=O)N(c4ccccc4)C(=O)C3N2Nc2ccc([N+](=O)[O-])cc2)o1` (stereo not given), with -0.0023; and `[N-]=[N+]=Nc1ccccc1C[C@]1(C(=O)NCC(O)CO)N=C(c2ccc(OCCCO)cc2)O[C@H]1c1ccccc1N=[N+]=[N-]` (stereo not given in full), with -0.435.
